{"source": "the supplement of paper PMC10849652", "note": "Of roughly 8,800 targets only a part is listed; those with a hit were picked by preference. About 0.5% of all pairs of compound and target were hits. A number with no mark means an inactive call.", "data": [{"compound": "CN1CC[C@H](c2c(O)cc(O)c3c(=O)cc(-c4ccccc4Cl)oc23)[C@H](O)C1 [alvocidib]", "test": "log2 fold change, soluble protein after heating vs DMSO (PISA); higher = thermal stabilisation; K562 lysate, 10 uM; active = over 0.2 and 3.5 SD of the protein, either way, in both replicates (recomputed)", "outline": "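Thermal stability, expressed as log-two fold change relative to solvent controls, is given from duplicates. Crude K562 extract in PBS pH 7.4 with 1 mM MgCl2, at 1 mg/mL protein, was treated with 10 μM compound for 30 min and heated in aliquots for 3 min across 48°C-58°C. After pooling, adjustment to 0.5% NP-40 at 4°C and centrifugation at 21,000xg for 90 min, supernatant protein was measured by TMTpro 16plex LC-MS/MS with channel sums equalised.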", "values": [{"target": "CUX1 isoform 3 (UniProt P39880)", "log2 fold change": -0.03}, {"target": "CLUH, A0A494C0R8", "log2 fold change": 0.076}, {"target": "CUX1 isoform 2 (UniProt Q13948)", "log2 fold change": -0.035}, {"target": "DENND4A isoform 2 (UniProt Q7Z401)", "log2 fold change": -0.067}, {"target": "DNM2 (UniProt P50570)", "log2 fold change": 0.037}, {"target": "DAZAP1 (UniProt Q96EP5)", "sequence (Q96EP5 whole entry, looked up)": "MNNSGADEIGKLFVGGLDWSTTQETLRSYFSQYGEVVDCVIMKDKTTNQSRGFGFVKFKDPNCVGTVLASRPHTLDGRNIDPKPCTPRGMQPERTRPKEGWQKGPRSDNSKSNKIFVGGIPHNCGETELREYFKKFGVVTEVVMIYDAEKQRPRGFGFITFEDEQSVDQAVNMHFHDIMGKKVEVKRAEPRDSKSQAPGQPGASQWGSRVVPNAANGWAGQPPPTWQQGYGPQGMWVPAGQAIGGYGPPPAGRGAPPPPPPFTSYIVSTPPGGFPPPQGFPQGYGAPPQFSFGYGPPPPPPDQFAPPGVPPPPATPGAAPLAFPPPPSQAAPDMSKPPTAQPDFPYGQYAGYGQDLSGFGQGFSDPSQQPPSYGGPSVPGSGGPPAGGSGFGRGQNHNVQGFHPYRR", "log2 fold change": -0.027}, {"target": "DIAPH1 (UniProt H9KV28)", "log2 fold change": -0.039}, {"target": "DNAAF5 (UniProt Q86Y56)", "log2 fold change": 0.024}, {"target": "DDAH1 (UniProt O94760)", "log2 fold change": 0.015}, {"target": "CNOT4 isoform 9 (UniProt O95628)", "sequence (O95628 whole entry, looked up)": "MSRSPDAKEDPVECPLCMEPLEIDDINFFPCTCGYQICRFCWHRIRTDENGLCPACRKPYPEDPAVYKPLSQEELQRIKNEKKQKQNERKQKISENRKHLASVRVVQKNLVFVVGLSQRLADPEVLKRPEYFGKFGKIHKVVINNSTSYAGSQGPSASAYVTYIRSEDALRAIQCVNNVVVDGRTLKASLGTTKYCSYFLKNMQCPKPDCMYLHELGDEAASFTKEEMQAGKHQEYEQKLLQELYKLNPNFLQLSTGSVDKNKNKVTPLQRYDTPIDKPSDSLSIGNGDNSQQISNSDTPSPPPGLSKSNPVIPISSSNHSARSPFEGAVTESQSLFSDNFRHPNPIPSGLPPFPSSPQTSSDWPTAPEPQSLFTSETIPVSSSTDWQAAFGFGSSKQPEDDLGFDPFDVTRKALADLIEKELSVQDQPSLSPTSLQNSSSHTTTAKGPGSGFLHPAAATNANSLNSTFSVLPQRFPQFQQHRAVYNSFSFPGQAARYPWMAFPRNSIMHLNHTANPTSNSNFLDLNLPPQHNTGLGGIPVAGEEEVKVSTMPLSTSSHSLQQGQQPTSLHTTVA", "log2 fold change": -0.351}, {"target": "CLPB isoform 2 (UniProt Q9H078)", "log2 fold change": 0.065}, {"target": "DNAH5 (UniProt Q8TE73)", "log2 fold change": -0.189}, {"target": "DPH5 isoform 5 (UniProt Q9H2P9)", "log2 fold change": -0.012}, {"target": "DAPK1 isoform 3 (UniProt P53355)", "log2 fold change": 0.085}, {"target": "COX7B (UniProt P24311)", "sequence (P24311 whole entry, looked up)": "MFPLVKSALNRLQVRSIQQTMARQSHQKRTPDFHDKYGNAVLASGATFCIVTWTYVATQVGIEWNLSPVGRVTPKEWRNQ", "log2 fold change": 0.013}, {"target": "CIP2A (UniProt Q8TCG1)", "log2 fold change": 0.009}, {"target": "DNA2 (UniProt P51530)", "log2 fold change": -0.116}, {"target": "COG2 (UniProt Q14746)", "log2 fold change": -0.032}, {"target": "DCP1A (UniProt Q9NPI6)", "log2 fold change": -0.002}, {"target": "CSNK1E (UniProt P49674)", "sequence (P49674 whole entry, looked up)": "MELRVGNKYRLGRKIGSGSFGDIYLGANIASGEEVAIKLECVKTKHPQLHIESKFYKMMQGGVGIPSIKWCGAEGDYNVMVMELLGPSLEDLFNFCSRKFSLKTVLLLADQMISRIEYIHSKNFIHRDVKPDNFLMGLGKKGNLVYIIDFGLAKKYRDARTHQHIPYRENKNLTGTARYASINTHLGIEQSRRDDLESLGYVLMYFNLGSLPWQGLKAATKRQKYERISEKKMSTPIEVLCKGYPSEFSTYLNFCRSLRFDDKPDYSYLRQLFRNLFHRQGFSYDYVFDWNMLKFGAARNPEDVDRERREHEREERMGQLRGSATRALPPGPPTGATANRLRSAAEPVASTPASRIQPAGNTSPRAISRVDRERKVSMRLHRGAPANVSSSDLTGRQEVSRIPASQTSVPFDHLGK", "log2 fold change": 0.021}, {"target": "DMAC2L (UniProt Q99766)", "log2 fold change": 0.029}, {"target": "DENND1B (UniProt Q6P3S1)", "sequence (Q6P3S1 whole entry, looked up)": "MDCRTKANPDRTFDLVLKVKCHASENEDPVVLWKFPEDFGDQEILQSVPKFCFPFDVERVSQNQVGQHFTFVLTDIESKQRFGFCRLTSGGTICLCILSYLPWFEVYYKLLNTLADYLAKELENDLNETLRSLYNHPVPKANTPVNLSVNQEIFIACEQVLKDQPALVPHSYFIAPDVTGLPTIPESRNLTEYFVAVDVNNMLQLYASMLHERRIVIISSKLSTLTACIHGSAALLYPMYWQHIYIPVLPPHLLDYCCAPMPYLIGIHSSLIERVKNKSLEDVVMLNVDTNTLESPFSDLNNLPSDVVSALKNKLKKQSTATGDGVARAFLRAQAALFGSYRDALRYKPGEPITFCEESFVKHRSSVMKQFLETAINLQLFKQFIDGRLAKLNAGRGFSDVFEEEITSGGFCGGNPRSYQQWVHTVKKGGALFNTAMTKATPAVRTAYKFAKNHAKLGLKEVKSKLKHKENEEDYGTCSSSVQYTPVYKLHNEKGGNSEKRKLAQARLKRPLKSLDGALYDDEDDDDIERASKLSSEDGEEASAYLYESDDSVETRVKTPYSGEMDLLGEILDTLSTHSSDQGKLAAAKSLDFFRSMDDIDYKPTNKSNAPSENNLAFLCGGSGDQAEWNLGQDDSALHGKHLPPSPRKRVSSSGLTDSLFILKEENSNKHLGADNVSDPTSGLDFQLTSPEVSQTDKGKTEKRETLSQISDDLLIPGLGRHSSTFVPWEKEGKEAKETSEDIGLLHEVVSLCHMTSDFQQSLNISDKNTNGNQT", "log2 fold change": 0.074}, {"target": "COG6 (UniProt Q9Y2V7)", "log2 fold change": 0.026}, {"target": "CORO7 (UniProt P57737)", "log2 fold change": 0.001}, {"target": "DHFR (UniProt P00374)", "sequence (P00374 whole entry, looked up)": "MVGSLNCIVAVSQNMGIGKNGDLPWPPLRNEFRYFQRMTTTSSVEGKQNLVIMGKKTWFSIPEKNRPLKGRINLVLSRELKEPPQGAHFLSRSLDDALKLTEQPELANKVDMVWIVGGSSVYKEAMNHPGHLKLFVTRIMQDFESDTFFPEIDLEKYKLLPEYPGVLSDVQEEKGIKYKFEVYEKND", "log2 fold change": 0.03}, {"target": "CHMP4A isoform 2 (UniProt Q9BY43)", "sequence (Q9BY43 whole entry, looked up)": "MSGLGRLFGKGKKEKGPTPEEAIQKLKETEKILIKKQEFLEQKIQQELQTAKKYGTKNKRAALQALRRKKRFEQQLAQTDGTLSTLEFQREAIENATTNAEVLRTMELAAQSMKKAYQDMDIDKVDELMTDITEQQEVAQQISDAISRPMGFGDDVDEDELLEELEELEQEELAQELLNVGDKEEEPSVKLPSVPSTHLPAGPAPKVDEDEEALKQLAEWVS", "log2 fold change": -0.096}, {"target": "DDX39A (UniProt O00148)", "log2 fold change": -0.017}, {"target": "DCTN1 isoform 4 (UniProt Q14203)", "log2 fold change": 0.3}, {"target": "CMBL (UniProt Q96DG6)", "log2 fold change": 0.006}, {"target": "DBF4 (UniProt Q9UBU7)", "log2 fold change": -0.118}, {"target": "DHRS11 (UniProt Q6UWP2)", "sequence (Q6UWP2 whole entry, looked up)": "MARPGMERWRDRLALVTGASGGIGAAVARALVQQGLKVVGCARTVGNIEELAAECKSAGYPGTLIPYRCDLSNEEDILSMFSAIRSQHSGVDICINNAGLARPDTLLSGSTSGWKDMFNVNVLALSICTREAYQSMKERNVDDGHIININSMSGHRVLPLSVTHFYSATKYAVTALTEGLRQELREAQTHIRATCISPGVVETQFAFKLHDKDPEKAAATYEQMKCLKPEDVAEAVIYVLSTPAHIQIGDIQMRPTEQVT", "log2 fold change": -0.001}, {"target": "DDX54 isoform 2 (UniProt Q8TDD1)", "sequence (Q8TDD1 whole entry, looked up)": "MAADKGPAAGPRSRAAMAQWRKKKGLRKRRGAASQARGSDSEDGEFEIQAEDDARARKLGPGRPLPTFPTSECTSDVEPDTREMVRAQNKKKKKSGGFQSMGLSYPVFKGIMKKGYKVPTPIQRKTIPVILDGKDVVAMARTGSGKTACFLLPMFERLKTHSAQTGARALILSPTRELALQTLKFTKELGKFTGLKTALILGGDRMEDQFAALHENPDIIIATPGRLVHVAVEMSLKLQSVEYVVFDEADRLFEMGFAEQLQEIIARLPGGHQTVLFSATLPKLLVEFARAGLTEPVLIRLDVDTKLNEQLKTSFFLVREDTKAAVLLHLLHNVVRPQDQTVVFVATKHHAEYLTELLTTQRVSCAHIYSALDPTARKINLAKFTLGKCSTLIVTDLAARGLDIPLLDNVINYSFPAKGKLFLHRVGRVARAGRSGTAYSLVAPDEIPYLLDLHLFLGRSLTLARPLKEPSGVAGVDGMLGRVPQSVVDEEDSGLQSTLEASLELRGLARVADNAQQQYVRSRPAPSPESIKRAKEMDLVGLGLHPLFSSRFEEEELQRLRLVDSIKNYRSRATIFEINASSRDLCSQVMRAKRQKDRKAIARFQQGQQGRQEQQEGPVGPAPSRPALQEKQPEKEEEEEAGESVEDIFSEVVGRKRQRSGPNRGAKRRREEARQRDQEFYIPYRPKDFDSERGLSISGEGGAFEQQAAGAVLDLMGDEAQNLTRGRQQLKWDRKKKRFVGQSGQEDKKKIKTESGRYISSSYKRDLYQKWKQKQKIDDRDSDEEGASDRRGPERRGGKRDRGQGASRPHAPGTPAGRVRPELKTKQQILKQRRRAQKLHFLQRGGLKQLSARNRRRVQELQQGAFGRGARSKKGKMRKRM", "log2 fold change": -0.037}, {"target": "CNTN4 (UniProt Q8IWV2)", "sequence (Q8IWV2 whole entry, looked up)": "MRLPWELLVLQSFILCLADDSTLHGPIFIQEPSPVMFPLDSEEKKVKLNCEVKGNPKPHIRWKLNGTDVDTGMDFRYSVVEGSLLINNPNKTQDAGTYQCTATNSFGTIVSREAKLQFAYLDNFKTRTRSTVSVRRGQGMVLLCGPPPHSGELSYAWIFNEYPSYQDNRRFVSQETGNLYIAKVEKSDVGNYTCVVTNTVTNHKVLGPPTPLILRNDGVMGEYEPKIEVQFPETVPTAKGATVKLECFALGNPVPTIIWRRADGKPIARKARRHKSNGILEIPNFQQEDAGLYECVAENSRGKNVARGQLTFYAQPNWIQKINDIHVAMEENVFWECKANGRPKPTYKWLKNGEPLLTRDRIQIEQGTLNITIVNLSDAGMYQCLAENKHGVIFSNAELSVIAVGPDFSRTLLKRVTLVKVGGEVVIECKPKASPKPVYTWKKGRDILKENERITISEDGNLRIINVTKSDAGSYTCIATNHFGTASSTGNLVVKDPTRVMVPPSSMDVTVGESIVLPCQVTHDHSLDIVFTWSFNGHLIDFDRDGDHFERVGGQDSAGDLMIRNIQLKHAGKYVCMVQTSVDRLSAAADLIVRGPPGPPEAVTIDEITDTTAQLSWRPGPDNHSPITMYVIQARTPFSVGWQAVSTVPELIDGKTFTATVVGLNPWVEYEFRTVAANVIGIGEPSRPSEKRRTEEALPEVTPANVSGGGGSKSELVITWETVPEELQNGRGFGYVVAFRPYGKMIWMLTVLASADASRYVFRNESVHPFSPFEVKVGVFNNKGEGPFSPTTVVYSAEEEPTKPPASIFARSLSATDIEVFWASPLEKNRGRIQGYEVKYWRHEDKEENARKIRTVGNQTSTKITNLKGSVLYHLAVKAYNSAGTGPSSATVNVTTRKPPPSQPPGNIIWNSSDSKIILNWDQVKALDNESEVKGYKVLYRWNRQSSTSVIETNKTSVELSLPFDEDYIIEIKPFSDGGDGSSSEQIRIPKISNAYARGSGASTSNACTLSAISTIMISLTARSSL", "log2 fold change": -0.148}, {"target": "CNNM2 (UniProt Q9H8M5)", "log2 fold change": -0.049}, {"target": "CSTF2 (UniProt P33240)", "log2 fold change": -0.023}]}]}
